This note sets out measurements from PMC7862700, “An all-to-all approach to the identification of sequence-specific readers for epigenetic DNA modifications on cytosine”.

What all share (experiment): DAPPL (digital affinity profiling via proximity ligation, sequencing); 10 mM Tris-HCl pH 7.5, 50 mM NaCl, 1 mM DTT, 4% glycerol, room temperature, 30 min; GST-TFs on glutathione beads, 16-mer random dsDNA library, 0.1% formaldehyde crosslink after washing; high values mean tight binding
Test [1] concerns the target T1, FEV (Homo sapiens, UniProt Q99581 1-238).
T1 sequence: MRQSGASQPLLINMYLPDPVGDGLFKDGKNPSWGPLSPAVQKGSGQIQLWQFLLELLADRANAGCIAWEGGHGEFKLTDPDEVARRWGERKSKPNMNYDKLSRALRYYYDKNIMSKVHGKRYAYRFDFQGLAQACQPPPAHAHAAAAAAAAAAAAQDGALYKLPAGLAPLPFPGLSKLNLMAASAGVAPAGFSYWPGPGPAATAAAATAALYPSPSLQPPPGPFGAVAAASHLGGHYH
The settings on record: protein: recombinant; tags: N-terminal GST; dsDNA, one strand shown. A digest of the protocol:
(§1)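 Sequencing on an Illumina NextSeq500 followed washing, crosslinking with 0.1% formaldehyde, proximity ligation (BsaI/T4 ligase, 1 h, 37 °C) and PCR amplification of pools that had been incubated for 30 min at room temperature with 200 nmole of a random double-stranded 16-mer DNA library in Tris/NaCl/DTT/glycerol buffer. Each pool held DNA-barcoded human transcription factors, expressed in yeast as GST fusions and captured on glutathione beads, plus a tag-only sample. Binding signal is a hexamer's read frequency for a factor divided by its frequency in the tag-only sample.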

Test [2] has as its target ETV5 (Homo sapiens, UniProt P41161 1-510). The settings on record: protein: recombinant; tags: N-terminal GST; dsDNA, one strand shown. Put shortly:
as §1

For test [3], the target named is HSF1 (Homo sapiens, UniProt Q00613 1-529). The settings on record: protein: recombinant; tags: N-terminal GST; chain copies: 3; dsDNA, one strand shown. Put shortly: as §1
In test [4] the target is T2, SPIC (Homo sapiens, UniProt Q8N5J4 1-248).
T2 sequence: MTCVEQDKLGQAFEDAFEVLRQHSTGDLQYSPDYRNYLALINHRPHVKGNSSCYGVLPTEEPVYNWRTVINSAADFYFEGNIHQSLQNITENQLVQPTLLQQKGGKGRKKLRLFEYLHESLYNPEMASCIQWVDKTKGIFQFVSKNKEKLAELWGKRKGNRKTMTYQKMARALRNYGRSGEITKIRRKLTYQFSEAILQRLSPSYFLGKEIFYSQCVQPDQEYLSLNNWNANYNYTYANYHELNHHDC
The note with it: protein: recombinant; tags: N-terminal GST; dsDNA, one strand shown. A digest of the protocol:
as §1

Test [5] addresses ELF4 (Homo sapiens, UniProt Q99607 1-663). The note with it: protein: recombinant; tags: N-terminal GST; dsDNA, one strand shown. A digest of the protocol:
as §1

Test [6] has as its target T3, ELK4 (Homo sapiens, UniProt P28324-2 1-405).
T3 sequence: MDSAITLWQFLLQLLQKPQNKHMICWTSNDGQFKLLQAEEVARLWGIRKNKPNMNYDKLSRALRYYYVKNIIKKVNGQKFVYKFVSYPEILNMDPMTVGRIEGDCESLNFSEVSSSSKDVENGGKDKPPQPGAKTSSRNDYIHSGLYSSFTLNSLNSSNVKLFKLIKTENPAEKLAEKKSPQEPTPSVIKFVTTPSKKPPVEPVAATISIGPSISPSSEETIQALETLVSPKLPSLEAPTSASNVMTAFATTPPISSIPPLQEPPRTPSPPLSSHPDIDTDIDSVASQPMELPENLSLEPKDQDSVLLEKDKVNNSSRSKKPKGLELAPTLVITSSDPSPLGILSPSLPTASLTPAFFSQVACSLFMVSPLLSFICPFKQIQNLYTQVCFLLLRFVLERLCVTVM
The settings on record: protein: recombinant; tags: N-terminal GST; dsDNA, one strand shown. A digest of the protocol:
as §1

Test [7] has as its target T4, ETV2 (Homo sapiens, UniProt O00321 1-342).
T4 sequence: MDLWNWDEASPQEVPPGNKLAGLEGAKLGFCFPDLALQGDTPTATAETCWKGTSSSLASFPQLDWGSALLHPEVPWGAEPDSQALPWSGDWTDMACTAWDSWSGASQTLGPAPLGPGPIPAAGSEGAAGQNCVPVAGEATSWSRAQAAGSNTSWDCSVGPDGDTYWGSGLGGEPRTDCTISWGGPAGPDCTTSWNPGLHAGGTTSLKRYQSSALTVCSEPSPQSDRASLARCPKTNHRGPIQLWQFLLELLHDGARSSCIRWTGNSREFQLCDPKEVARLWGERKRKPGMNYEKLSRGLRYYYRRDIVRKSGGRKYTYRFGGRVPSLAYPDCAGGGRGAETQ
The note with it: protein: recombinant; tags: N-terminal GST; dsDNA, one strand shown. A digest of the protocol: as §1

Test [8] addresses T5, ELF3 (Homo sapiens, UniProt P78545 1-371).
T5 sequence: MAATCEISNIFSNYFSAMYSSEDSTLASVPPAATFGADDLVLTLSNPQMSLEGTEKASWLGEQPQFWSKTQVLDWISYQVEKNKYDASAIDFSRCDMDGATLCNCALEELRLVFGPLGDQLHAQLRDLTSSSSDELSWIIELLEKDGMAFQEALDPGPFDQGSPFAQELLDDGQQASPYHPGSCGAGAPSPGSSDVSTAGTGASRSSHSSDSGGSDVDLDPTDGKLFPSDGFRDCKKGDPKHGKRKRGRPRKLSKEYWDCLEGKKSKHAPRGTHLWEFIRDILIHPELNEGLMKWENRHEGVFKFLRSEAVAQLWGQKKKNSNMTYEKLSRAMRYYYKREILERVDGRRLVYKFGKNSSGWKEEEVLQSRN
The note with it: protein: recombinant; tags: N-terminal GST; dsDNA, one strand shown. Put shortly: as §1

Test [9] concerns the target CRX (Homo sapiens, UniProt O43186 1-299). The settings on record: protein: recombinant; tags: N-terminal GST; dsDNA, one strand shown. A digest of the protocol:
as §1

Test [10] concerns the target ETV1 (Homo sapiens, UniProt P50549 1-477). The settings on record: protein: recombinant; tags: N-terminal GST; dsDNA, one strand shown. A digest of the protocol:
as §1

The target in test [11] is T6, ERF (Homo sapiens, UniProt P50548 1-548).
T6 sequence: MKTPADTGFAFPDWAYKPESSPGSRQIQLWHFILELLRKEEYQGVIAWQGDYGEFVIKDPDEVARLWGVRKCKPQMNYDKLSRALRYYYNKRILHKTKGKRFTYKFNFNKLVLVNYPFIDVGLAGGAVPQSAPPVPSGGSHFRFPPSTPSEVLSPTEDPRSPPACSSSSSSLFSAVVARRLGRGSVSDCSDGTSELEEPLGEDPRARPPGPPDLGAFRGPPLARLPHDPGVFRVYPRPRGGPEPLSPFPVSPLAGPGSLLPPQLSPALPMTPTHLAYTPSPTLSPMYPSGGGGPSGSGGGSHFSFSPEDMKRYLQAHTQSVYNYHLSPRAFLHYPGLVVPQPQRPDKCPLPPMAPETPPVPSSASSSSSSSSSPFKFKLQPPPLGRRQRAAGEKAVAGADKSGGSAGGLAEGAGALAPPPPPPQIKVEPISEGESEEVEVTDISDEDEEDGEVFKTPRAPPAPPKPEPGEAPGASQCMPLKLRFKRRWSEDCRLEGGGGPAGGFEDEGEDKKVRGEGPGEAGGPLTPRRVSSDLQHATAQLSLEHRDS
The settings on record: protein: recombinant; tags: N-terminal GST; dsDNA, one strand shown. Put shortly:
as §1

Test [12] has as its target T7, ETV3L (Homo sapiens, UniProt Q6ZN32 1-361).
T7 sequence: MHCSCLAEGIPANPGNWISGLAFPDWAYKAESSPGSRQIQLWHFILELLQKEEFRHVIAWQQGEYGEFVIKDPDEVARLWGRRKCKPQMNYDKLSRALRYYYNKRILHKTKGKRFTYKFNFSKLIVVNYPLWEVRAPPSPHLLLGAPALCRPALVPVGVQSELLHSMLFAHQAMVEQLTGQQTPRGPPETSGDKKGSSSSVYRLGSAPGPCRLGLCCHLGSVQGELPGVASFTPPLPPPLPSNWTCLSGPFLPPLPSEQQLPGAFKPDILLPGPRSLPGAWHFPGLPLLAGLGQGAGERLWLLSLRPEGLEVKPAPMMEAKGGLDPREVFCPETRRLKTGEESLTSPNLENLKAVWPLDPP
The settings on record: protein: recombinant; tags: N-terminal GST; dsDNA, one strand shown. Put shortly:
as §1

Test [13] addresses T8, ETS2 (Homo sapiens, UniProt P15036 1-469).
T8 sequence: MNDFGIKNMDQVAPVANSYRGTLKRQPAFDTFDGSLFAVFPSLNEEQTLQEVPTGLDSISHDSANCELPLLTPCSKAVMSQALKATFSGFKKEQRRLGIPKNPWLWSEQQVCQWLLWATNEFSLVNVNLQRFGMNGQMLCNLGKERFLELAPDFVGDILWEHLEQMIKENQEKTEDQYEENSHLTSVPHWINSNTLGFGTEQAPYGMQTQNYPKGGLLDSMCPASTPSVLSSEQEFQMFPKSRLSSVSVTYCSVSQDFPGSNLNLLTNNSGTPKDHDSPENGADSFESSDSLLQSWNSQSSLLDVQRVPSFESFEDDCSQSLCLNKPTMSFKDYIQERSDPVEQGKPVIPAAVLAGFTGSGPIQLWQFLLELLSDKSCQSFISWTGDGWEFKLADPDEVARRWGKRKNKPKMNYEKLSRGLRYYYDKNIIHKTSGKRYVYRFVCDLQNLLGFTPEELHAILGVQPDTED
The note with it: protein: recombinant; tags: N-terminal GST; dsDNA, one strand shown. A digest of the protocol: as §1

The target of test [14] is T9, SPDEF (Homo sapiens, UniProt O95238 1-335).
T9 sequence: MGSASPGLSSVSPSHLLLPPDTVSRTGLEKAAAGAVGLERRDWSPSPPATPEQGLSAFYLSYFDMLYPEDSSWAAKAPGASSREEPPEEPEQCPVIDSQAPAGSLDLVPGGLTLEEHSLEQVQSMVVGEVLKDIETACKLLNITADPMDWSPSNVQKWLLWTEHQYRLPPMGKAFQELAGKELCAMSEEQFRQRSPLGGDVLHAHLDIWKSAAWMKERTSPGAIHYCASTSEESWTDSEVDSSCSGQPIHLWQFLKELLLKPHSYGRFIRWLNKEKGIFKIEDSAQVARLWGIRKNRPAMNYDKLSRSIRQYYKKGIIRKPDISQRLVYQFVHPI
The note with it: protein: recombinant; tags: N-terminal GST; dsDNA, one strand shown. A digest of the protocol:
as §1

Test [15] concerns the target T10, ETV7 (Homo sapiens, UniProt Q9Y603 1-341).
T10 sequence: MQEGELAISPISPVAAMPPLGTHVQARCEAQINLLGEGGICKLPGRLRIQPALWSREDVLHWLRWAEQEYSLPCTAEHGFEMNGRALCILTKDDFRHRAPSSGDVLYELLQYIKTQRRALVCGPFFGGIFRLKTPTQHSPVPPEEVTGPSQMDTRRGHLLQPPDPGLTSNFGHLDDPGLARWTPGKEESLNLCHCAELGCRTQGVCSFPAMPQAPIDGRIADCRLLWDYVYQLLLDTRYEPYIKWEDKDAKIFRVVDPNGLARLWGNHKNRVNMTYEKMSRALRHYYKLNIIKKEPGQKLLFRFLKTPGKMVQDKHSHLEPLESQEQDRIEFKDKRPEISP
The note with it: protein: recombinant; tags: N-terminal GST; dsDNA, one strand shown. Put shortly:
as §1

Test [16] addresses T11, ELF5 (Homo sapiens, UniProt Q9UKW6-2 1-255).
T11 sequence: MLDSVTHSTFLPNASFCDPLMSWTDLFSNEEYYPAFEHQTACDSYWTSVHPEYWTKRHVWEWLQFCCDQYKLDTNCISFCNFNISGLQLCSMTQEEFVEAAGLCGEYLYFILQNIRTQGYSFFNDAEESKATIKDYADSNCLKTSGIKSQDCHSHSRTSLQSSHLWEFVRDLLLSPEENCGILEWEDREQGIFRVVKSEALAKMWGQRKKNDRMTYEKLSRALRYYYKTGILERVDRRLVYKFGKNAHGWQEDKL
The note with it: protein: recombinant; tags: N-terminal GST; dsDNA, one strand shown. Put shortly: as §1

Test [17] has as its target T12, ETV3 (Homo sapiens, UniProt P41162-2 1-143).
T12 sequence: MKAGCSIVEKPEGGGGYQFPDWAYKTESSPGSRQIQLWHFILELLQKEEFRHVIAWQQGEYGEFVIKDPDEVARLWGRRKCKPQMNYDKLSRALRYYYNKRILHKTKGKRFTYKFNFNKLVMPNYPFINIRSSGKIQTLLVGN
The settings on record: protein: recombinant; tags: N-terminal GST; dsDNA, one strand shown. Put shortly: as §1

For test [18], the target named is ETV6 (Homo sapiens, UniProt P41212 1-452). The settings on record: protein: recombinant; tags: N-terminal GST; dsDNA, one strand shown. Put shortly: as §1
Sequence of ETV6 (P41212 whole entry): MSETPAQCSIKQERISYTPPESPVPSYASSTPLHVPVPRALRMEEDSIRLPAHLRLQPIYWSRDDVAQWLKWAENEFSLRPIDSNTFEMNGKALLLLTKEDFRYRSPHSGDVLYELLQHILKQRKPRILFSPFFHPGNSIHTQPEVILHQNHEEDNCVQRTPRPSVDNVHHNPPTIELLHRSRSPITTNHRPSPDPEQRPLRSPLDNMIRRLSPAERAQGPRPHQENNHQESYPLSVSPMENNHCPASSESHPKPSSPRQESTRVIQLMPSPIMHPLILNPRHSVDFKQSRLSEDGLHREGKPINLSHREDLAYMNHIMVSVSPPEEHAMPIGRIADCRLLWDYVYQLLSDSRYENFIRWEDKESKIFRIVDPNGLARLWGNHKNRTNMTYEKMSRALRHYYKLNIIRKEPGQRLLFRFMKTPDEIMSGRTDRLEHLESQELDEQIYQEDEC

Sequence of ETV5 (P41161 whole entry): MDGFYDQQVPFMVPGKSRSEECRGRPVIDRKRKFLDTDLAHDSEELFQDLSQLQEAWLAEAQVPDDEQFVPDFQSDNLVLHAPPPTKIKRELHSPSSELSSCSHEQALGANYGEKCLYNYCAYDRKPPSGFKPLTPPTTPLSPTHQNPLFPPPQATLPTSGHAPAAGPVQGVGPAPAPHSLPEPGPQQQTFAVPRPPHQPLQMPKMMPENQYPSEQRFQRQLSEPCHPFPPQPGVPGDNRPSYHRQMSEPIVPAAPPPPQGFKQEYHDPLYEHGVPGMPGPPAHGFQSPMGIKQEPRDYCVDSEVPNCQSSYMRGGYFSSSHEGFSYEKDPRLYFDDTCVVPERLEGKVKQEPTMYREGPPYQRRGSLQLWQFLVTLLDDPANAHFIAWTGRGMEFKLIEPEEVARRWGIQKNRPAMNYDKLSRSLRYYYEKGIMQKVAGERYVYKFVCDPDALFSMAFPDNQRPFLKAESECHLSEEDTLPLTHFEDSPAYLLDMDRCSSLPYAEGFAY
Sequence of CRX (O43186 whole entry): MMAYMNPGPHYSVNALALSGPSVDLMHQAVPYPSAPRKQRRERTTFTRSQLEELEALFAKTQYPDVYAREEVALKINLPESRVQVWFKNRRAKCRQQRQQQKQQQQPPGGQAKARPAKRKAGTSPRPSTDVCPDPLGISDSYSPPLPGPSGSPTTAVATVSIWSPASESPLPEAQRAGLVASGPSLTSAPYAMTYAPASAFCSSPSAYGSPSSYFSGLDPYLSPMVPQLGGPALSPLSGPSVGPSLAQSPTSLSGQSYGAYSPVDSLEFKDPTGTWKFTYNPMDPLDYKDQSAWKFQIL
Sequence of ELF4 (Q99607 whole entry): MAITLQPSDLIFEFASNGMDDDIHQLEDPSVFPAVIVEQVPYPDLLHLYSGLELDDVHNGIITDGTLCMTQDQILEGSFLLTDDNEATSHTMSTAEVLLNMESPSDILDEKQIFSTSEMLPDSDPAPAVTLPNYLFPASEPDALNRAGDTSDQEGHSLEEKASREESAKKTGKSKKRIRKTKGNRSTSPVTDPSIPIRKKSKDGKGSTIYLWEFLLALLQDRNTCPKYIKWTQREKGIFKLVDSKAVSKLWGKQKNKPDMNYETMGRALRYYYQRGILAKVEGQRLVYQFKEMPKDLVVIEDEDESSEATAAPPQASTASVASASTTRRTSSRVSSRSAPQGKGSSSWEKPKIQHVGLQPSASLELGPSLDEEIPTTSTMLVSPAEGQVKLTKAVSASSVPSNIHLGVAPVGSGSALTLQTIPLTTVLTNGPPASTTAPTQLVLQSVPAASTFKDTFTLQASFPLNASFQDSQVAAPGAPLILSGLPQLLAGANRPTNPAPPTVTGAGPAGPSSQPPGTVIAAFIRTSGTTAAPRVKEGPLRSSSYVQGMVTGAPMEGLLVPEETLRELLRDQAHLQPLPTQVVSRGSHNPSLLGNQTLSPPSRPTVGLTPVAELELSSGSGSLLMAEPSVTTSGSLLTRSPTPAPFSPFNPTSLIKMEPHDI
Sequence of HSF1 (Q00613 whole entry): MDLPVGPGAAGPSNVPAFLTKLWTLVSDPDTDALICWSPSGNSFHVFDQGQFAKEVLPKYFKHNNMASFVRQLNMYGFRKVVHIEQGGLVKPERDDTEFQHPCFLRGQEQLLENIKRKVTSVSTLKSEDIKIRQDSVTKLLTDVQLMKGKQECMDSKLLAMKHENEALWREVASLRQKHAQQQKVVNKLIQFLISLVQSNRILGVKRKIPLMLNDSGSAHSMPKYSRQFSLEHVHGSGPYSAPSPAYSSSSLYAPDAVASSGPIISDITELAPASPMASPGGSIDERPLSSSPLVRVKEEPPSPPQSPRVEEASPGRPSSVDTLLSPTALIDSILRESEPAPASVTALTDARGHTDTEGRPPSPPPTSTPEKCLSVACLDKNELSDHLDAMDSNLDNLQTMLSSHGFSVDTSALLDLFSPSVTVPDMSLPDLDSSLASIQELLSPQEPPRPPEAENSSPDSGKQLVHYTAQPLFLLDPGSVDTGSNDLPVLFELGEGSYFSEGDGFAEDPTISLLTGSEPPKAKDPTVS
Sequence of ETV1 (P50549 whole entry): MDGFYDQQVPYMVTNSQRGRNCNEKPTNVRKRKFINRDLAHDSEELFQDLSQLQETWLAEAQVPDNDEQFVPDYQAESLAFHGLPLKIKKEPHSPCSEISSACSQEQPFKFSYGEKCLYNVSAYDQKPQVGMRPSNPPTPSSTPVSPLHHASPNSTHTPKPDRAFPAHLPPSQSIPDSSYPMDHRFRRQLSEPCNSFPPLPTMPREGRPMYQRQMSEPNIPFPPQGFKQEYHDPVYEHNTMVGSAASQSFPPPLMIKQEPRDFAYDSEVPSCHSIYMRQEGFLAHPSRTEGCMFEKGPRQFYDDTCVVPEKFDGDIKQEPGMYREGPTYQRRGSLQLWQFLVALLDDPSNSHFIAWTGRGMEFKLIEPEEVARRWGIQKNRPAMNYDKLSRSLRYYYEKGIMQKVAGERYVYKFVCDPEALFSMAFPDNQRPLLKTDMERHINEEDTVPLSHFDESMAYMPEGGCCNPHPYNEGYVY

On to ATTGGT, for which the binding signal is 1.21 fold enrichment (6-mer frequency, TF over GST control) in test [1]; 1.29 fold enrichment (6-mer frequency, TF over GST control) in [2]; 1.12 fold enrichment (6-mer frequency, TF over GST control) in test [3]; 1.24 fold enrichment (6-mer frequency, TF over GST control) in test [4]; 1.27 fold enrichment (6-mer frequency, TF over GST control) in test [5]; 1.19 fold enrichment (6-mer frequency, TF over GST control) in test [6]. For the same sequence, the binding signal was 1.01 fold enrichment (6-mer frequency, TF over GST control) in test [7]; 1.14 fold enrichment (6-mer frequency, TF over GST control) in [8]; 1.2 fold enrichment (6-mer frequency, TF over GST control) in [9]; 1.29 fold enrichment (6-mer frequency, TF over GST control) in test [10]; 1.21 fold enrichment (6-mer frequency, TF over GST control) in test [11]; 1.24 fold enrichment (6-mer frequency, TF over GST control) in test [12]. Moreover, the binding signal in test [13] was 1.34 fold enrichment (6-mer frequency, TF over GST control); in test [14], 1.26 fold enrichment (6-mer frequency, TF over GST control); in test [15] it was 1.27 fold enrichment (6-mer frequency, TF over GST control); in [16], 1.19 fold enrichment (6-mer frequency, TF over GST control); in [17], 1.24 fold enrichment (6-mer frequency, TF over GST control); in test [18], 1.13 fold enrichment (6-mer frequency, TF over GST control).
